Compound activity deposited in PubChem by Broad Institute.
This is a sample that favours compounds with a hit; in the whole collection about 1.5% have one here.
AF4-AF9 inh: blocks AF4 peptide binding to human AF9. inhibition, % at 10 µM. 0.47% of 350,000 active. P42568. AlphaScreen, biotin-AF4 peptide binding to FLAG-AF9;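 active = every replicate reaching a set inhibition limit, whatever the replicate mean, cut at about 25% in these data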;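 also: 0% = plate neutral control median and 100% = total signal loss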
RAD52 inh: RAD52 (human) annealing inhibition | 0.46% of 360,000 active | inhibition, % at 18.7 µM | recombinant RAD52 DNA annealing, FRET fluorescence | AID 651710;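 active = every replicate showing at least 50% inhibition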
NSD2 HMT inh: blocks human histone methyltransferase NSD2 | O96028 | NSD2 peptide methylation, AlphaScreen, 120 min | inhibition, % at 12.5 µM | 0.54% of 310,000 active; in the data active = inhibition above about 50%
miR122 inh: blocks miR-122 activity in Huh7 sensor cells. Huh7 miR-122 Renilla luciferase sensor, 48 h; neutral wells = 0, positive control = 100. activation (reporter increase), % at 12.5 µM. 0.3% of 340,000 active;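 active = mean replicate activation score at least 90 and every replicate individually at or above 90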;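 also: higher luciferase means less miR-122 activity so hits act as miR-122 inhibitors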
CASP6 VEID inh: inhibitors of human caspase-6; purified caspase-6, Z-VEID-R110 cleavage fluorescence; inhibition, % at 12.5 µM; 0.53% of 350,000 active;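 active = mean inhibition across replicates at least about 35%, with every replicate also reaching that limit, limit read from the data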;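 also: 0% = median of neutral control wells and 100% = no fluorescence left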
Target sequence (P55212 24-179 limits assumed): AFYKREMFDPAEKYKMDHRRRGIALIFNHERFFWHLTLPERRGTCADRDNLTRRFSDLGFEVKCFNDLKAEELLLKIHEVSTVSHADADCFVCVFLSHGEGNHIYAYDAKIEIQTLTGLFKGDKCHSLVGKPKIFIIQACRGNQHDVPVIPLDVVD
Target sequence (P55212 194-293 limits assumed): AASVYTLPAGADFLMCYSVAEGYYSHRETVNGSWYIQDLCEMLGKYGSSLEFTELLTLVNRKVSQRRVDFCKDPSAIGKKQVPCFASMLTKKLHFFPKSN
Active calls of the source: *; [ ] = dose if it differs, or a comment.

Screening COc1ccc(S(=O)(=O)N(C)C[C@@H]2Oc3ccc(NC(=O)Nc4ccc(F)cc4)cc3CC(=O)N([C@@H](C)CO)C[C@@H]2C)cc1 returned miR122 inh -5.8[16.7 µM].
`O=C1OC(Nc2cc(Br)cc3cccnc23)c2ccccc21` (configuration not stated) gave AF4-AF9 inh -7.1, RAD52 inh 1.8, NSD2 HMT inh 104.2*, miR122 inh 3.1 and CASP6 VEID inh 40.2*.
`CCOc1cc(S(=O)(=O)NC2CCCCC2)ccc1F` gave NSD2 HMT inh -0.7 and miR122 inh 36.9.
`CNC[C@@H]1Oc2ncc(C#CC3(O)CCCC3)cc2C(=O)N([C@@H](C)CO)C[C@@H]1C` gave AF4-AF9 inh 1.6, RAD52 inh -11.7, miR122 inh 49.4[16.7 µM] and CASP6 VEID inh -2.4.
`O=C(NCCCN1CCOCC1)NC1CCCCC1` gave NSD2 HMT inh 0.3 and miR122 inh -3.4.
`O=C(O)c1cc(C(=O)O)cc(N2C(=O)c3ccccc3C2=O)c1` gave AF4-AF9 inh -0.7, RAD52 inh 13.4, NSD2 HMT inh 0.7 and CASP6 VEID inh 21.4.
O=C(NNS(=O)(=O)c1ccc(Cl)cc1)c1cccs1 was read as AF4-AF9 inh -1.4, RAD52 inh -9.8, NSD2 HMT inh -1.4, miR122 inh 115.6* and CASP6 VEID inh -0.2.
O=C(O)c1cc(S(=O)(=O)Nc2ccc3cn[nH]c3c2)ccc1O was read as AF4-AF9 inh -7.6, RAD52 inh 10.7, NSD2 HMT inh 3.4 and CASP6 VEID inh 60.2*.
`O=C(Nc1ccc(C(F)(F)F)cc1)N1C[C@@H]2N[C@H](C1)C2c1ccc(-c2cccc(F)c2)cc1` (some centres not stated) gave AF4-AF9 inh -4.9, RAD52 inh 62.1* and CASP6 VEID inh 2.9.
Screening C#CCOCCOCCOCCNc1nc(N2CCN(C(=O)[C@H](CCCCN)n3cc([C@@H](N)CO)nn3)CC2)nc(N2CCN(C(=O)[C@H](CCCCN)n3cc([C@@H](N)CC(C)C)nn3)CC2)n1 returned AF4-AF9 inh 28.6*, RAD52 inh 44.3, miR122 inh 3.3 and CASP6 VEID inh -272.0.
CN1CCCCC(NC(=O)COCc2ccccc2)C1=O (configuration not stated) was read as RAD52 inh -1.4 and CASP6 VEID inh 37.8*.
For c1ccc(CN2CCC3CC2c2cc(N4CCCCC4)ccc23)cc1 (configuration not stated) the results were AF4-AF9 inh 22.1, RAD52 inh -31.0, miR122 inh -1.7 and CASP6 VEID inh -6.0.
`Cn1ccc2c(-c3cccnc3)cc3c(c21)C1CCC3O1` (configuration not stated) gave AF4-AF9 inh 0.1, RAD52 inh -10.3, miR122 inh 1.5 and CASP6 VEID inh 2.8.
Screening O=C(C[C@@H]1C=C[C@@H](NC(=O)c2ccc(F)cc2)[C@@H](CO)O1)NCc1ccncn1 returned AF4-AF9 inh -2.7, RAD52 inh 13.4 and CASP6 VEID inh 86.7*.
CN(C)C(=O)C[C@H]1CC[C@@H](NC(=O)c2ccc(F)cc2)[C@@H](CO)O1 was read as AF4-AF9 inh -1.5, RAD52 inh 3.5, miR122 inh 7.1[16.7 µM] and CASP6 VEID inh 1.3.
Screening CCC(=O)Nc1nc2ccccc2n1Cc1ccc(C)cc1 returned NSD2 HMT inh -0.7 and miR122 inh 3.6.
`COc1ccccc1N(Cc1ccccc1)S(=O)(=O)c1cccc(C(=O)Nc2ccccn2)c1` gave AF4-AF9 inh 0.9, RAD52 inh -2.5, NSD2 HMT inh 0.8, miR122 inh 11.1 and CASP6 VEID inh 39.4*.
COc1cccc(C(NC(=O)C2CCN(CCCOc3ccccc3)CC2)c2ccccn2)c1 (configuration not stated) was read as AF4-AF9 inh 3.3, RAD52 inh -5.6, NSD2 HMT inh 4.8, miR122 inh 0.8 and CASP6 VEID inh 38.1*.
Screening O=C1C=C(O)c2c(O)cc(O)c(O)c2C1=O returned AF4-AF9 inh 4.2, RAD52 inh 2.2, miR122 inh -1.3 and CASP6 VEID inh 70.7*.
Screening O=C(O)c1cccc(N2C(=O)/C(=C/c3ccc(SCc4ccc(Cl)cc4)o3)SC2=S)c1 returned AF4-AF9 inh 0.3, RAD52 inh -81.5, NSD2 HMT inh 112.1* and CASP6 VEID inh 72.4*.
`C[C@@H]1CN([C@@H](C)CO)S(=O)(=O)c2ccc(-c3ccccc3)cc2O[C@H]1CN(C)Cc1cccnc1` gave miR122 inh -2.0[16.7 µM].
For Cc1noc(C)c1NC(=O)N(C)C[C@@H]1OCCCC[C@H](C)Oc2ccc(NC(=O)C3CCCCC3)cc2C(=O)N([C@H](C)CO)C[C@H]1C the results were AF4-AF9 inh -1.0, RAD52 inh 10.4, miR122 inh 4.1[16.7 µM] and CASP6 VEID inh -3.4.
For O=C(O)CCCc1ccc2ccc3cccc4ccc1c2c34 the results were AF4-AF9 inh -0.3, RAD52 inh -17.0, NSD2 HMT inh -0.6 and CASP6 VEID inh 6.4.
C[C@@H]1CN([C@H](C)CO)C(=O)c2cc(C#CCN(C)C)cnc2O[C@H]1CN(C)Cc1ccc(-c2ccccc2)cc1 was read as AF4-AF9 inh 26.7*, RAD52 inh -1.3, miR122 inh -21.9[16.7 µM] and CASP6 VEID inh 0.8.
Nc1ccc(Br)c2c1C(=O)c1ccccc1C2=O was read as NSD2 HMT inh 16.5.
`Cc1ccc(CC(=O)N(Cc2ccccc2)c2ccccn2)cc1` gave AF4-AF9 inh -0.4, RAD52 inh -4.6, NSD2 HMT inh -3.0, miR122 inh 118.1* and CASP6 VEID inh -1.1.
Screening O=C(NCc1ccc2c(c1)OCO2)[C@@H]1[C@@H](CO)[C@@H]2Cn3c(cccc3=O)[C@H]1N2Cc1ccncc1 returned AF4-AF9 inh -2.3, RAD52 inh 2.3, miR122 inh -2.8[16.7 µM] and CASP6 VEID inh 2.1.
`COc1ccc(NS(=O)(=O)c2cc(NC(=O)COc3ccc(OC)cc3)ccc2N2CCOCC2)cc1` gave AF4-AF9 inh 1.8, RAD52 inh -10.7, NSD2 HMT inh -2.8, miR122 inh 109.6* and CASP6 VEID inh -2.6.
`COc1cc(C2C(C#N)=C(N)OC3=C2C(=O)CCC3)c([N+](=O)[O-])cc1OC` (configuration not stated) gave NSD2 HMT inh 75.3* and miR122 inh 4.0.
Screening CN(C)c1ccc(N=Cc2nc(-c3ccccc3)oc2O)cc1 returned NSD2 HMT inh 0.8 and miR122 inh -3.1.
